Molecules are shown by their SMILES. Counter-ions that a name gives are not always drawn. A number with no mark means an inactive call.

This assay relates to Vero E6 infected with SARS-CoV-2. As to the kind of experiment: SARS-CoV-2 infection rate relative to infected DMSO; higher = more infection, active = 60 or less. Particulars: 24 h.
`C[C@@H](NC(=O)[C@@H](N)Cc1ccc(O)cc1)C(=O)NCC(=O)N(C)[C@@H](Cc1ccccc1)C(=O)N[C@H](CO)CC[S+](C)[O-]` (some centres undefined) (10 µM): the SARS-CoV-2 infection rate was 112%.
Then `CCOC(=O)c1c(/C(C#N)=C\N)c2ccc(Cl)c(Cl)c2n1C` (10 µM), with 105%.
Then `CN(C)CCCC(=O)Nc1ccc(C(=O)Nc2cccc(Nc3ncc(Cl)c(-c4c[nH]c5ccccc45)n3)c2)cc1` (10 µM), with 101%.
Then `C=CCN1CC[C@]2(C)c3cc(O)ccc3C[C@H]1[C@H]2C` (10 µM), with 102%; and `CCCN1CC(NS(=O)(=O)N(CC)CC)CC2Cc3c(O)cccc3CC21` (centres undefined) [quinagolide] (10 µM), with 112%; and `O=C(/C=C/c1ccccc1)NCCO` [brolitene] (10 µM), with 93.5%.
Consider `CCN1CCN(c2cc3c(cc2F)c(=O)c(C(=O)O)cn3C2CC2)CC1` [enrofloxacin] (10 µM), for which the SARS-CoV-2 infection rate was 112%.
Then `CC1CCc2cc(F)cc3c(=O)c(C(=O)O)cn1c23` (centres undefined) [flumequine] (10 µM), with 116%; and `CC(C)c1c2cc(-c3ccnc(N[C@H]4CC[C@H](NC5CCOCC5)CC4)n3)ccc2nn1C` (0.833333 µM), with 90.5%; and `O=C1CCC[C@@H]2[C@H]3CCC[N+]4([O-])CCC[C@@H](CN12)[C@@H]34` (some centres undefined) [oxymatrine] (10 µM), with 100%.
Then `Cc1[nH]c2ccc(O)cc2c1CCN` [2-methyl-5-hydroxytryptamine] (10 µM), with 108%; and `C[C@H]1COc2c(C3(N)CC3)c(F)cc3c(=O)c(C(=O)O)cn1c23` [pazufloxacin] (10 µM), with 103%.
As to `COC[C@@H](NC(C)=O)C(=O)NCc1ccccc1` [Lacosamide] (10 µM), the SARS-CoV-2 infection rate is 103%.
Then `CCSC(=N)N` [EIT-hydrobromide] (10 µM), with 102%; and `COc1cccc(OC)c1-c1cc(C(=O)N[C@@H](CC(C)C)C(=O)O)nn1-c1ccnc2cc(Cl)ccc12` (10 µM), with 114%; and `NCCCCN(Cc1nc2ccccc2[nH]1)[C@H]1CCCc2cccnc21` (10 µM), with 102%.
Then `N#C/C(=C1/SCC(c2ccccc2Cl)S1)n1ccnc1` (centres undefined) [lanoconazole] (10 µM), with 99.5%.
Then `CC(=O)Oc1ccccc1C(=O)Oc1ccccc1C(=O)O` [acetylsalicylsalicylic-acid] (10 µM), with 103%.
For the compound `C[N+]1(C)CCC(=C(c2ccccc2)c2ccccc2)CC1` [diphemanil] (10 µM), the SARS-CoV-2 infection rate was 95.5%.
Then `O=C(O)CCCCCCNC1c2ccccc2CCc2ccccc21` [amineptine] (10 µM), with 105%; and `CCc1cc2c(cc1N1CCC(N3CCOCC3)CC1)C(C)(C)c1[nH]c3cc(C#N)ccc3c1C2=O` [alectinib] (10 µM), with 106%.
In the case of `CN[C@@H](C)C(=O)N[C@H](C(=O)N1CCC[C@H]1c1nc(C(=O)c2ccc(F)cc2)cs1)C1CCCCC1` (10 µM) it was 87%.
Then `Cc1cc(Cl)ccc1OCCCC(=O)NO` [droxinostat] (10 µM), with 90%; and `C[S+]([O-])c1ccc(-c2nc(-c3ccc(F)cc3)c(-c3ccncc3)[nH]2)cc1` (centres undefined) (10 µM), with 95%; and `O=[N+]([O-])/C=C/c1ccc2c(c1)OCO2` [3,4-methylenedioxy-beta-nitrostyrene] (10 µM), with 41% (active).
On to `NC(=O)c1ccccc1O` [salicylamide] (10 µM), for which the SARS-CoV-2 infection rate was 102%.
For the compound `Nc1nccc(-c2ccc3noc(-c4ccc(Cl)cc4)c3c2)n1` [PIM-1-Inhibitor-2] (10 µM), the SARS-CoV-2 infection rate is 111%.
Then `Nc1ccc(C(=O)NCC(=O)O)cc1` [4-aminohippuric-acid] (10 µM), with 108%.
In the case of `CC(C(=O)O)c1ccc2c(c1)Cc1cccnc1O2` (centres undefined) [pranoprofen] (10 µM) it was 122%.
Then `Cc1ccccc1CN1C(=O)C2=C(CCN(Cc3ccccc3)C2)N2CCN=C12` (0.833333 µM), with 82%; and `OB1OCc2cc(Cl)ccc21` (10 µM), with 106%; and `N#CC(c1ccnc(OCc2ccc(CN3CCOCC3)cc2)n1)c1nc2ccccc2s1` (centres undefined) (10 µM), with 99.5%.
Take `CCCCN1CCC(CNC(=O)c2c3n(c4ccccc24)CCCO3)CC1` [piboserod] (10 µM): the SARS-CoV-2 infection rate is 92.5%.
For the compound `NC(=O)CCCCC1CCSS1` (centres undefined) [lipoamide] (10 µM), the SARS-CoV-2 infection rate was 108%.
Then `Cc1cc(Nc2ncnc3ccc(NC4=NC(C)(C)CO4)cc23)ccc1Oc1ccn2ncnc2c1` [tucatinib] (0.833333 µM), with 114%.
Then `Nc1c(CC(=O)O)cccc1C(=O)c1ccc(Br)cc1` [bromfenac] (10 µM), with 104%; and `COc1ccc(CCN)cc1OC` [homoveratrylamine] (10 µM), with 118%; and `COc1cccc2c1C(=O)c1c(O)c3c(c(O)c1C2=O)C[C@@](O)(C(=O)CO)C[C@@H]3O[C@H]1C[C@H](N)[C@@H](O)[C@H](C)O1` [Epirubicin Hydrochloride] (10 µM), with 108%.
Take `CC/C(=C(\c1ccc(O)cc1)c1ccc(OCCNC)cc1)c1ccccc1` [Endoxifen HCl] (10 µM): the SARS-CoV-2 infection rate was 26% (active).

Source of the values: the supplement of paper PMC13380429.
